# Values joined by “and” are separate entries in the source; they are usually repeats but may differ in a detail not shown here. Equal entries are not always repeated. Records with an inconclusive call do not appear. Entries that show only a call come without a potency. Active and inactive are the calls of the source. Unless noted, calls come from the whole dose curve; as a rule, active = well fitted curve in the direction sought with a large enough effect in the repeat runs; inconclusive = weak or mixed curves; inactive = no such curve, though single readings can be large; an effect the other way counts as inactive or inconclusive.
# Assays:
# [1] = qHTS assay to identify aromatase inhibitors - cell viability counter screen (AID 743084);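 note: cells stimulated with testosterone during compound exposure; nearly all actives have a fitted effect of over 55% in size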
# [2] = molecular target: Aryl hydrocarbon receptor (Homo sapiens) (UniProt P35869); assay: qHTS assay to identify small molecule that activate the aryl hydrocarbon receptor (AhR) signaling pathway (AID 743085); note: nearly all actives have a fitted effect of over 15% in size; note: potency is the fitted concentration of half-maximal effect;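 for activation: HG2L7.5c1 human HepG2 liver cells with stably integrated DRE-driven firefly reporter; series mostly up to about 70 µM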
# Summary of the method: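 Stably transfected human liver carcinoma cells (HG2L7.5c1; 20 DRE-firefly luciferase) were incubated 5 h, dosed, and kept 24 h at 37C. Agonism was scored from increased luciferase luminescence.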
# [3] = qHTS assay to identify small molecule that activate the aryl hydrocarbon receptor (AhR) signaling pathway - cell viability counter screen (AID 743086); note: nearly all actives have a fitted effect of over 45% in size; note: potency is the fitted concentration of half-maximal effect
# Summary of the method: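 HepG2-AhR-luc (HG2L7.5c1) cells, 4000/well, treated 24 h at 37 C with compound; viability measured as CellTiter-Fluor fluorescence after 30 min in the same wells as the luciferase read.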
# [4] = molecular target: Peroxisome proliferator-activated receptor gamma (Homo sapiens) (UniProt P37231); assay: qHTS assay to identify small molecule agonists of the peroxisome proliferator-activated receptor gamma (PPARg) signaling pathway (AID 743094; active = well fitted activation curve with a large enough effect in the signal ratio in the repeat runs, not every such curve was filed as active; the % refers to the signal ratio)
# Summary of the method: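 GeneBLAzer PPARg UAS-bla HEK293H cells carrying a stably integrated beta-lactamase reporter were pre-incubated 5 h at 37C, then exposed to compounds in DMSO for 17 h at 37C; LiveBLAzer B/G FRET substrate was added for 1 h at room temperature and fluorescence read.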
# [5] = qHTS assay to identify small molecule antagonists of the peroxisome proliferator-activated receptor gamma (PPARg) signaling pathway - cell viability counter screen (AID 743194); conditions: Potency: co-treated with 50 nM rosiglitazone; note: nearly all actives have a fitted effect of over 55% in size
# Summary of the method: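 Cytotoxicity counter screen in PPARg-bla HEK293H cells, same wells as reporter assay. Compounds plus 50 nM rosiglitazone (final) for 17 h at 37 C, then viability read by CellTiter-Glo luminescence.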
# [6] = qHTS assay for small molecule agonists of the antioxidant response element (ARE) signaling pathway (AID 743202; active = well fitted activation curve with a large enough effect in the signal ratio in the repeat runs, not every such curve was filed as active; the % refers to the signal ratio; note: potency is the fitted concentration of half-maximal effect)
# Summary of the method: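 ARE-bla HepG2 cells (beta-lactamase reporter under the antioxidant response element), plated 5 hours, then exposed to compounds 16 hours at 37 C. LiveBLAzer B/G FRET substrate added for 2 hours at room temperature; fluorescence intensity read.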
# [7] = qHTS assay for small molecule agonists of the antioxidant response element (ARE) signaling pathway - cell viability counter screen (AID 743203; calls by dose curve; note: nearly all actives have a fitted effect of over 55% in size)
# Summary of the method: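 CellSensor ARE-bla HepG2 cells, 2,000 per well, rested 5 hrs at 37C/5% CO2, then exposed to compound in DMSO for 16 hrs; viability read as CellTiter-Glo luminescence after 30 min at room temperature, in the reporter wells.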
# [8] = qHTS assay for small molecule activators of the heat shock response signaling pathway - cell viability counter screen (AID 743209); note: nearly all actives have a fitted effect of over 50% in size
# Summary of the method: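 CellSensor HSE-bla HeLa cells, plated overnight at 37 C/5% CO2, were exposed to compounds in DMSO for 5 h at 37 C. Viability was then read in the same wells by CellTiter-Glo luminescence after 30 min at room temperature.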
# [9] = qHTS assay for small molecule activators of the heat shock response signaling pathway (AID 743210; active = well fitted activation curve with a large enough effect in the signal ratio in the repeat runs, with a control signal flat, not every such curve was filed as active; the % refers to the signal ratio; note: series mostly up to about 63 µM)
# Summary of the method: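 HSE-bla HeLa cells (beta-lactamase reporter under heat shock response elements), plated overnight, then exposed to compounds 5 h at 37 C; LiveBLAzer B/G FRET substrate added, 2.5 h at room temperature, fluorescence intensity read.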
# [10] = molecular target: Peroxisome proliferator-activated receptor gamma (Homo sapiens) (UniProt P37231); assay: qHTS assay to identify small molecule antagonists of the peroxisome proliferator-activated receptor gamma (PPARg) signaling pathway (AID 743191; calls by dose curve; note: nearly all actives have a fitted effect of over 30% in size; note: potency is the fitted concentration of half-maximal effect)
# Summary of the method: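 GeneBLAzer PPARg UAS-bla HEK293H cells, 5 h post-plating, exposed to compounds 17 h at 37C. LiveBLAzer B/G FRET substrate added for 1 h at room temperature; beta-lactamase reporter read by fluorescence intensity.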
# Chain of Aryl hydrocarbon receptor (Homo sapiens) (P35869 whole entry, looked up): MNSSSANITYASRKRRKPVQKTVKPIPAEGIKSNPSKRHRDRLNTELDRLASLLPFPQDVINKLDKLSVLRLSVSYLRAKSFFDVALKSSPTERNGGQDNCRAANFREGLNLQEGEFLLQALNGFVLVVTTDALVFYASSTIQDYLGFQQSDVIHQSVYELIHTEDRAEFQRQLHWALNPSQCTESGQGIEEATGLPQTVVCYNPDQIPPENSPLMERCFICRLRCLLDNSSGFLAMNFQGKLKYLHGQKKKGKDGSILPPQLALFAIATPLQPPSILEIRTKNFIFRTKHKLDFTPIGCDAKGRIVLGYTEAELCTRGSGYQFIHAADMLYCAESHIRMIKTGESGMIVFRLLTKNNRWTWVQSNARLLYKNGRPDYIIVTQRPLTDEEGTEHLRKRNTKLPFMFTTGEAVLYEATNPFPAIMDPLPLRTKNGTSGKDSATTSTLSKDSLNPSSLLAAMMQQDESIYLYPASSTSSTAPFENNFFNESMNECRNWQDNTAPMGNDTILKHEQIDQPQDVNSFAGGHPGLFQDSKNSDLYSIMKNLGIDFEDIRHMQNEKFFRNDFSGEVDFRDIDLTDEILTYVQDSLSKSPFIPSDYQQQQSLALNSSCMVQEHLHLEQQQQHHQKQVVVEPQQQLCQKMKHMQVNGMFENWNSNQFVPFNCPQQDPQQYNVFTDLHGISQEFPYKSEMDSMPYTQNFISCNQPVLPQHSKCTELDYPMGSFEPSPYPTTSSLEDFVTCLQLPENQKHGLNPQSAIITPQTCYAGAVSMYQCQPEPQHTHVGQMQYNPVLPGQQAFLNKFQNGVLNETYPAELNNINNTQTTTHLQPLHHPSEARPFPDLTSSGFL
# Chain of Peroxisome proliferator-activated receptor gamma (Homo sapiens) (P37231 whole entry, looked up): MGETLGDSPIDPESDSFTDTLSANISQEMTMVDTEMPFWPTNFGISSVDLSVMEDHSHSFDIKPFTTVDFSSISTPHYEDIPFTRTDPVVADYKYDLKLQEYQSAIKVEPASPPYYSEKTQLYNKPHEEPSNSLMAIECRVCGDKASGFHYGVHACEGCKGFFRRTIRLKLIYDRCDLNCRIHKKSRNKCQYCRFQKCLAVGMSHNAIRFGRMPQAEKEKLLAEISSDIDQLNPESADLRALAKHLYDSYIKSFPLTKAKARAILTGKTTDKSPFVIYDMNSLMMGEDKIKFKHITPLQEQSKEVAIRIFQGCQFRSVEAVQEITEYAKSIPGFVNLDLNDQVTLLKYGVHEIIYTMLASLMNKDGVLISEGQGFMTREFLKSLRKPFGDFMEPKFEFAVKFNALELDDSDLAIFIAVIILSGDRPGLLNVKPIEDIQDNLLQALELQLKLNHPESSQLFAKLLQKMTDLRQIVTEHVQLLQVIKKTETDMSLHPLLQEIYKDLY
Compound,Potency [1],Potency [2],Potency [3],Potency [4],Potency [5],Potency [6],Potency [7],Potency [8],outcome [9],Potency [10]
C=CC(=O)OCC(C)C,inactive,inactive,inactive,inactive,inactive,inactive,inactive,inactive,–,–
Clc1cc(Cl)c(Cl)c(Cl)c1,inactive,inactive,inactive,inactive,inactive,inactive,inactive,inactive,inactive,–
COC(N)=O,inactive,inactive,inactive,inactive,–,–,inactive,inactive,inactive,inactive
CNC(C)Cc1ccccc1OC (configuration not stated),inactive,inactive,inactive,inactive,inactive,inactive,inactive,–,inactive,–
ClC=C(Cl)Cl,inactive,inactive,inactive,inactive,inactive,inactive,inactive,inactive,inactive,–
Nc1nc(=S)[nH][nH]1,inactive,inactive,inactive,inactive,inactive,inactive,inactive,–,inactive,–
c1ccc(C2CC2)c(OCC2=NCCN2)c1,inactive,inactive,inactive,inactive,inactive,inactive,inactive,–,inactive,–
CCOS(C)(=O)=O,inactive,inactive,inactive,inactive,inactive,inactive,inactive,–,inactive,–
Clc1ccc(C(OCCN2CCCCC2)c2ccccc2)cc1 (configuration not stated),inactive,inactive,inactive,inactive,–,–,–,–,inactive,inactive
CCCCOC(=O)c1ccccc1C(=O)OCc1ccccc1,inactive,inactive,inactive,inactive,inactive,inactive,inactive,inactive,inactive,–
CCOP(=S)(OCC)SCSCC,inactive,inactive,inactive,inactive,inactive,inactive,inactive,inactive,inactive,–
COC(=O)c1cncn1C(C)c1ccccc1 (configuration not stated),inactive,inactive,inactive,inactive,inactive,inactive,inactive,–,inactive,–
O=Cc1ccc(Cl)cc1Cl,inactive,inactive,inactive,inactive,inactive,inactive,inactive,–,inactive,–
CCOP(=O)(OCC)Oc1ccc([N+](=O)[O-])cc1,inactive,inactive,inactive,inactive,–,–,inactive,inactive,inactive,22.1 µM (active)
O=NN1CCCCCC1,inactive,inactive,inactive,inactive,inactive,inactive,inactive,inactive,inactive,–
CCOP(=S)(OCC)Oc1nc(Cl)c(Cl)cc1Cl,inactive,27.4 µM (active) and 10.9 µM (active),inactive,inactive,inactive,–,inactive,inactive,inactive,–
Brc1ccc(Oc2ccccc2)cc1,inactive,inactive,inactive,inactive,–,inactive,inactive,inactive,inactive,–
O=C1NCN(c2ccccc2)C12CCN(CCCOc1ccc(F)cc1)CC2,inactive,inactive,5.31 µM (active),inactive,–,2.37 µM (active),–,–,–,–
C[C@H]1CNCCc2ccc(Cl)cc21,inactive,inactive,inactive,inactive,inactive,–,inactive,inactive,inactive,–
NC(=O)CI,inactive,inactive,inactive,inactive,–,inactive,inactive,inactive,inactive,–
CCOP(=O)(OCC)O/C(=C/Cl)c1ccc(Cl)cc1Cl,inactive,inactive,inactive,inactive,inactive,–,inactive,inactive,inactive,–
O=C(O)COc1ccc(Cl)cc1,inactive,inactive,inactive,inactive,–,–,inactive,inactive,inactive,–
O=Cc1ccc2c(c1)OCO2,inactive,inactive,inactive,inactive,–,inactive,inactive,inactive,–,–
O=C(OC1CCCCC1)c1ccccc1C(=O)OC1CCCCC1,inactive,inactive,inactive,inactive,–,–,inactive,inactive,inactive,–
Cc1ccc2ccccc2c1,inactive,inactive,inactive,inactive,inactive,–,inactive,–,inactive,–
CCC(Br)(CC)C(=O)NC(N)=O,inactive,inactive,inactive,inactive,inactive,–,inactive,inactive,inactive,–
CCN(C)N=O,inactive,inactive,inactive,inactive,inactive,–,inactive,inactive,inactive,–
O=C(C(Cl)(Cl)Cl)C(Cl)(Cl)Cl,inactive,inactive,inactive,inactive,–,inactive,inactive,inactive,inactive,–
BrCCCCBr,inactive,inactive,inactive,inactive,–,–,inactive,inactive,inactive,–
